Experimental data reported in PubChem BioAssay AID1621 (Southern Research Specialized Biocontainment Screening …, 2009).
About 60 (0.02%) of roughly 290,000 compounds were called active. About 1% were inconclusive and are not listed. A selection follows. Results with a measured potency or affinity are listed apart. Unmarked numbers belong to inactive results. How the calls were made is not given here.

assay: inhibition of WNV-induced cytopathic effect – cell-based, CPE readout (AID 1621); details: West Nile virus-infected cells, at 10 µM, hits give high values

| Structure (SMILES) | CPE inhibition |
| --- | --- |
| CCOc1ccc(-c2cc(C(=O)NCCCN3CCCC3)c3ccccc3n2)cc1 | 11.7% |
| Cc1ccc(-c2cc(C(=O)NCCCN3CCOCC3)c3ccccc3n2)cc1C | 0.07% |
| O=C(NCc1ccc(F)cc1)C1CCCN(S(=O)(=O)c2ccc(-n3cnnn3)cc2)C1 (stereo not given) | 0.7% |
| CN(C)CCCN1c2ccccc2CCc2ccc(Cl)cc21 | -0.38% |
| CN(C)CCCN1c2ccccc2CCc2ccccc21 | -0.69% |
| COc1ccc(/C=C/C(=O)OCC(=O)NCc2ccco2)c(OC)c1 | -0.46% |
| CCC(C)C(=O)N1CCCC(c2nc(-c3cccs3)no2)C1 (stereo not given) | -0.34% |
| COc1ccccc1OCCn1cc(/C=N/NC(N)=S)c2ccccc21 | -0.18% |
| Cc1cccc(-n2c(SCC(=O)O)nc3sc4c(c3c2=O)CCCC4)c1 | 0.2% |
| C[C@@H]1C[C@@H]2OC(=O)[C@]3(C)[C@H]2[C@@H](OC3(C)O)[C@]2(C)C(=O)C=C[C@H]12 (stereo not given in full) | 1.25% |
| CCOC(=O)C1CCN(C(=S)Nc2cc(OC)c(OC)cc2C(=O)OC)CC1 | 0.82% |
| O=C(NCCCN1CCCC1)c1ccc2c(c1)N(Cc1ccccc1F)C(=O)c1ccccc1S2=O (stereo not given) | -0.62% |
| Cc1ccccc1CN1C(=O)c2ccccc2S(=O)c2ccc(C(=O)NCCCN3CCOCC3)cc21 (stereo not given) | -0.39% |
| Cc1ccc(-c2csc(N3CCN(c4cc5c(cc4Cl)nc(C)n5CCN4CCCCC4)CC3)n2)cc1 | 0.49% |
| O=[N+]([O-])c1ccc(C(O)CSC(=S)N2CCCCC2)cc1 (stereo not given) | -0.96% |
| CCN1CCN(c2ccc(S(=O)(=O)N3CCCCC3)cc2NC(=O)Cc2ccc(OC)cc2)CC1 | 0.99% |
| CCN1CCN(c2ccc(S(=O)(=O)N3CCCCC3)cc2NC(=O)Cc2c(F)cccc2Cl)CC1 | 0.49% |
| COc1ccc(Cl)cc1C(=O)NCCCSc1ccccc1 | -1.17% |
| COc1ccc(CNC(=O)CCN2C(=O)c3ccncc3C2=O)cc1OC | 0.59% |
| COc1cc(-c2nc(C(=O)NC3CCCCC3)cc3c2[nH]c2ccccc23)cc(OC)c1OC | 1.01% |
| N=c1c(C(=O)NCCN2CCOCC2)cc2c(=O)n3ccccc3nc2n1Cc1ccc(F)cc1 | 0% |
| Cc1cccn2c(=O)c3cc(C(=O)NCCN4CCOCC4)c(=N)n(CCN4CCOCC4)c3nc12 | -0.04% |
| CN1C(=O)c2ccc(C(=O)NCc3ccco3)cc2C1=O | 1.39% |

| Structure (SMILES) | CPE inhibition |
| --- | --- |
| c1ccc(Sc2ncnc3c2oc2ccccc23)nc1 | 1.08% |
| ClC(/C=N/n1cnnc1)=C/c1ccccc1 | 2.95% |
| CC(/C=N/n1cnnc1)=C\c1ccccc1 | -0.2% |
| Cc1ccc2nc(Nc3ccccc3)c(C=O)c(=O)n2c1 | -0.78% |
| CCN(CC)C(=O)Nc1c(C)n(C)n(-c2ccccc2)c1=O | 0.37% |
| CCOC(=O)c1c(CN2CCN(C)CC2)n(-c2ccccc2)c2cc(Br)c(O)cc12 | 0.39% |
| CCOC(=O)c1c(CN2CCOCC2)n(-c2ccccc2)c2cc(Br)c(O)cc12 | 1.59% |
| COc1ccc(CCN(C)C(=O)c2cccc(S(=O)(=O)NCc3ccccc3)c2)cc1OC | -1.05% |
| O=C1N[C@@H](Cc2ccccc2)C(=O)N2[C@@H]1C[C@@]1(Br)c3ccccc3N(S(=O)(=O)c3ccccc3)[C@@H]21 | -0.59% |
| CC(C)c1cc(C(C)C)c(S(=O)(=O)N2c3ccccc3[C@@]3(Br)C[C@H]4C(=O)N[C@@H](Cc5ccccc5)C(=O)N4[C@@H]23)c(C(C)C)c1 | 2.08% |
| CCOC(=O)c1c(C)c(C(=O)NCc2cccs2)c(C)n1CC | -0.75% |
| Fc1cccc(Cl)c1Cn1nnc2c(N3CCC4(CC3)OCCO4)ncnc21 | 0.17% |
| COc1cc2c(O)c3c(c(-c4ccc5c(c4)OCO5)c2cc1OC)C(=O)OC3 | 12.1% |
| COc1ccc(C(=O)Oc2ccc3c(c2)OCO3)cc1OC | 0.51% |
| Cc1nn(Cc2ccccc2Cl)c2sc(C(=O)OC3CCCC3=O)cc12 (stereo not given) | -0.34% |
| O=C(NCC(c1cccnc1)N1CCOCC1)NC1CCCCC1 (stereo not given) | 0.45% |
| COC(=O)c1c(-c2ccc(C)cc2)csc1NC(=O)c1c(-c2ccccc2)noc1C | 0.29% |
| CCOC(=O)c1c(-c2ccc(F)cc2)csc1NC(=O)c1c(-c2ccccc2)noc1C | -0.66% |
| COc1cc(C(=O)N2CCCN(c3nc4cc(C)ccc4cc3C#N)CC2)cc(OC)c1OC | 0.84% |
| COCCCNC(=S)N1CCCN(c2nc3cc(C)ccc3cc2C#N)CC1 | -0.77% |
| COc1cc(-c2csc(NC3CCCCC3)n2)cc(OC)c1OC | -0.66% |
| COc1ccc(/C=C2\SC(=S)N(NS(=O)(=O)c3ccc(C)cc3)C2=O)c(OC)c1 | -0.03% |
| O=C(CN1CCOCC1)Nc1nc(-c2ccc(Cl)cc2)cs1 | -0.54% |

| Structure (SMILES) | CPE inhibition |
| --- | --- |
| N=C1C(c2nc(-c3ccc(F)cc3)cs2)=C(O)CN1CCCN1CCOCC1 | 2.36% |
| CNc1nc2ccccc2n1CC(=O)c1ccccc1 | -1.12% |
| Cc1cccc(NC(=O)CCN2CCOCC2)c1 | 0.1% |
| CCOC(=O)c1sc(=NC(=O)c2cccs2)n(C)c1C | 0.29% |
| CCN(CCCNC(=O)c1cc2c(-c3cccc(OC)c3)nn(C)c2s1)Cc1ccccc1 | 11.5% |
| CCN(CC)CCNC(=O)c1cc2c(-c3cccc(OC)c3)nn(C)c2s1 | 10.3% |
| Cc1c(C(=O)c2ccc(Cl)c([N+](=O)[O-])c2)c2ccccn2c1CCC#N | 0.29% |
| O=C(CN1C(=O)NC2(CCCCCC2)C1=O)Nc1ccc(S(=O)(=O)N2CCOCC2)cc1 | 0.5% |
| CSCCC(N=Cc1c(O)n(-c2ccc(F)cc2)c(=O)[nH]c1=O)C(=O)O (stereo not given) | 0.06% |
| COc1ccc(-c2csc(N(CCCN(C)C)C(=O)c3ccccc3F)n2)cc1 | -0.14% |
| COc1ccc(-c2csc(N(CCCN(C)C)C(=O)c3cccs3)n2)cc1 | 0.38% |
| Cc1ccc2nc(-c3ccc(NC(=O)CCN4C(=O)c5ccccc5C4=O)cc3)sc2c1 | -0.32% |
| O=C(COc1ccc([N+](=O)[O-])cc1)N(Cc1ccccc1)Cc1ccccc1 | -0.78% |
| COC(=O)c1c(NC(=O)C(C)(C)C)sc2c1C(C(=O)OC)CC2 (stereo not given) | -0.06% |
| COC(=O)c1c(NC(=O)C(C)C)sc2c1C(C(=O)OC)CC2 (stereo not given) | 1.21% |
| CC1=C(C(=O)N2CCCC(CCC(=O)NCc3ccccc3F)C2)OCCO1 (stereo not given) | -0.63% |
| COc1ccc(C2c3c(ncn(CCCN4CCOCC4)c3=N)Oc3ccc4ccccc4c32)cc1OC (stereo not given) | -1.6% |
| COc1ccc(C2c3c(ncn(CCN4CCOCC4)c3=N)Oc3ccc4ccccc4c32)cc1OC (stereo not given) | -1.66% |
| COc1ccc(C2c3ccc4ccccc4c3Oc3ncn(CCCO)c(=N)c32)cc1 (stereo not given) | -1.98% |
| COc1ccc(C2c3ccc4ccccc4c3Oc3ncn(CCN4CCOCC4)c(=N)c32)cc1 (stereo not given) | -0.91% |
| COc1ccc(C2c3ccc4ccccc4c3Oc3ncn(CCO)c(=N)c32)cc1OC (stereo not given) | 57.3% |
| N=c1c2c(ncn1CCN1CCOCC1)Oc1ccc3ccccc3c1C2c1ccccc1 (stereo not given) | 2.66% |
| Cc1nc2nc(CCc3ccccc3)nn2c(C)c1Cl | 0.45% |

| Structure (SMILES) | CPE inhibition |
| --- | --- |
| CN(Cc1ccon1)C(=O)CCc1nnc(Cc2ccc(-c3ccccc3)cc2)o1 | -0.95% |
| Cc1cccc(-n2c(C)cc(C)c(C#N)c2=O)c1 | 0.53% |
| O=C(NNc1ccccc1[N+](=O)[O-])Nc1ccc(F)cc1F | -0.58% |
| O=C(CCc1nc2ccccc2s1)OCc1ccccc1F | -0.14% |
| O=c1c2c(-c3cccc([N+](=O)[O-])c3)ccnc2[nH]n1-c1ccccc1 | 0% |
| COCCn1c(N)c(N(Cc2ccccc2)C(=O)Cc2c(Cl)cccc2Cl)c(=O)[nH]c1=O | -0.15% |
| C=CCn1c(SCC(=O)Nc2ccc3c(c2)CCC3)nc2ccccc2c1=O | -0.68% |
| O=C(CSc1nc2ccccc2c(=O)n1-c1ccc(F)cc1)Nc1ccc(C(=O)O)cc1 | 0.03% |
| O=C(CSc1nc2ccccc2c(=O)n1-c1ccc(F)cc1)Nc1ccc(N2CCOCC2)cc1 | -1.03% |
| Cc1ccc(-n2c(SCC(=O)Nc3ccc(N4CCOCC4)cc3)nc3ccccc3c2=O)cc1 | 12.4% |
| CCCCn1c(SCC(=O)Nc2ccc3c(c2)CCC3)nc2ccccc2c1=O | -0.76% |
| COc1cccc(-n2c(SCC(=O)Nc3ccc4c(c3)CCC4)nc3ccccc3c2=O)c1 | 2.86% |
| O=C(Nc1ccccc1)C1CC(O)CN1S(=O)(=O)c1ccc([N+](=O)[O-])cc1 (stereo not given) | 0.17% |
| Cc1ccc(-c2oc3ccccc3c(=O)c2OCC(=O)O)cc1 | 0.23% |
| COc1cc(NC(=O)COC(=O)CCc2cc(OC)c(OC)c(OC)c2)cc(OC)c1 | 1.02% |
| COCCNC(=O)c1cc2sc3ccccc3c2s1 | -0.09% |
| CCN(CC)C(=O)c1cc2sc3ccccc3c2s1 | -0.37% |
| CCN(CC)CCCNC(=O)c1cc2c(=O)n(CC)c3ccccc3c2s1 | 1.54% |
| CN(C)CCCNC(=O)c1ccccn1 | 0.08% |
| CCCCN(CC)CCNC(=O)c1cc2c(=O)n(CC)c3ccccc3c2s1 | -1.08% |
| COCCN(CCOC)C(=O)c1cc2sc3ccccc3c2s1 | -0.78% |
